Source: PubChem BioAssay
MEKK3 PB1 HTS: modulators (inhibitors or enhancers) of MEK5 binding to human MEKK3 PB1 domain. bead-based flow cytometry, Alexa488-MEK5 binding to MEKK3; actives lie on both sides; 0 = blocked by unlabeled MEK5, 100 = vehicle. binding response (% of control), % at 10 µM. 290,000 tested, 1.4% active;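 active means binding response more than 3 SD above or below the average of its plate-row segment, actives on both sides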;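 further: Alexa488 bead fluorescence after subtracting the streptavidin-only scavenger bead signal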
Target sequence (Q99759 whole entry, looked up, the tested form may be a part): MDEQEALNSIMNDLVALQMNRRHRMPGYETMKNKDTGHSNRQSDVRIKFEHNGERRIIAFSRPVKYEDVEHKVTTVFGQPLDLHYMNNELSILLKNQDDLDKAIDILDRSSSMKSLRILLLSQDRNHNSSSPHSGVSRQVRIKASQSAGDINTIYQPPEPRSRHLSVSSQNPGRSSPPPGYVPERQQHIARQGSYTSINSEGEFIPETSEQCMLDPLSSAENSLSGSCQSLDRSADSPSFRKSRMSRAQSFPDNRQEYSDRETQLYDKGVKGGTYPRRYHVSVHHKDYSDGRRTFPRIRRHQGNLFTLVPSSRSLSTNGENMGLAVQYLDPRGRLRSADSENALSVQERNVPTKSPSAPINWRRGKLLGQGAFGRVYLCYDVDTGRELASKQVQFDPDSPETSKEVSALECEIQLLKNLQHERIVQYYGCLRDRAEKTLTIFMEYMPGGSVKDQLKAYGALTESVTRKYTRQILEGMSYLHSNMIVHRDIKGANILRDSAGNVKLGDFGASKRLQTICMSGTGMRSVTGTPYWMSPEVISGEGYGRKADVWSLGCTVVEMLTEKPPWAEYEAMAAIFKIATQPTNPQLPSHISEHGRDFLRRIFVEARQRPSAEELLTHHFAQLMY
Beta2AR agonist: activates human beta-2 adrenergic receptor causing internalization. AID 504454. P07550. response, % (concentration not given with the values). Am2.2-beta2AR cells, FAP receptor internalization, flow cytometry. 340,000 tested, 0.43% active;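 active means response above a set limit, near 3 SD of response in nonfluorescent compounds, cut at about 42% in these data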
MEKK2 WT-MEK5: raises or lowers MEK5 binding to wildtype human MEKK2 PB1 domain | Q9Y2U5 | binding response (% of control), % at 10 µM | 290,000 tested, 1.1% active | bead flow cytometry, Alexa488-MEK5 binding to MEKK2 WT; actives lie on both sides; in the data active means binding response below about 67% or above about 130%
GRK2 aptamer HTS: blocks RNA aptamer binding to human GRK2; P25098; bead flow cytometry, FAM-aptamer displacement from GRK2; inhibition of aptamer binding, % at 10 µM; 330,000 tested, 0.59% active;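 active means inhibition of aptamer binding above 40%, roughly 3 SD of noise, on plates passing a quality check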;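 further: median bead fluorescence of bound FAM aptamer so fluorescent compounds give negative values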
MEKK2mut PB1 HTS: signal of MEK5 binding to mutant human MEKK2 PB1 domain; bead flow cytometry, Alexa488-MEK5 binding to MEKK2 mutant; percent response, % at 10 µM; AID 1530; 290,000 tested, 0.35% active; in the data active means percent response above about 24%, passing the limit was not always enough
MEKK2wt confirm: raises or lowers MEK5 binding to wildtype human MEKK2, retest; shares compounds with MEKK3 PB1 HTS; bead flow cytometry, Alexa488-MEK5 binding to MEKK2 WT; actives lie on both sides; binding response (% of control), % at 10 µM; 5,900 tested, 2.4% active; AID 1892; in the data active means binding response below about 16% or above about 210%; inactive means in between
MEKK2mut-MEK5: signal of MEK5 binding to mutant human MEKK2, retest; shares compounds with MEKK3 PB1 HTS; bead flow cytometry, Alexa488-MEK5 binding to MEKK2 mutant; percent response, % at 10 µM; 5,900 tested, 2% active; AID 1893; in the data active means percent response mostly above about 71%, no sharp cut-off; inactive means mostly below about 38%;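 further: higher means compound restores mutant binding toward wildtype level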
MEKK3-MEK5 inh: confirmation of inhibitors of MEK5 binding to human MEKK3. shares compounds with MEKK3 PB1 HTS. bead flow cytometry, Alexa488-MEK5 binding to MEKK3; hits give low values. binding response (% of control), % at 10 µM. 5,900 tested, 1.8% active. AID 1894;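 active means binding response below 72% of control, or above a set upper limit, though filed actives all read lower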;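 further: 100% = DMSO only wells and 0% = binding blocked by excess unlabeled MEK5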
The depositor's hits bear a star; · = not tested or not shown; [ ] = dose if it differs, or a comment. Sampled rows, rich in hits. Any-hit rate of the full collection: about 2.9%.

SMILES	MEKK3 PB1 HTS	Beta2AR agonist	MEKK2 WT-MEK5	GRK2 aptamer HTS	MEKK2mut PB1 HTS	MEKK2wt confirm	MEKK2mut-MEK5	MEKK3-MEK5 inh
CCc1cc(C(=O)N=Nc2c(O)[nH]c3c(Br)cc(Br)cc23)c2ccccc2n1	139*	-7	106	3	0	87	-6	100
COc1ccc(-n2c(=O)c3ccccc3n(CC(=O)NC3CCCCC3)c2=O)cc1	124*	-2	121	0	4	104	2	102
Cc1ccc(C2CC(=O)C(C=NCCN3CCN(C(=S)Nc4ccccc4)CC3)=C(O)C2)cc1 (configuration not stated)	107	-7	110	0	7	·	·	·
COCCNC(=S)NC1CC2CCCC(C1)N2Cc1cccs1 (configuration not stated)	82*[inhibitor]	2	86	0	-10	99	-2	97
CCCn1c(C)cc(-c2csc(N)n2)c1C	88	-2	93	9	-2	·	·	·
COc1ccccc1C(=O)N/N=C(\C)CC(=O)Nc1ccc2c(c1)OCCO2	104	2	111	1	6	·	·	·
COC(=O)CNC(=O)CNC(=O)c1nn(-c2ccc(OC)c(Cl)c2)c(=O)c2ccccc12	·	-6	·	0	·	·	·	·
Fc1ccccc1NC(=S)N1CCN(Cc2ccc3c(c2)OCO3)CC1	136*	5	116	1	5	96	-3	94
C[C@H]1COC(=O)[C@H](CC(=O)OC(C)(C)C)C/C=C\C[C@@H](CC(=O)N[C@@H](CO)Cc2ccccc2)C(=O)N1	·	1	·	0	·	·	·	·
COc1ccc(CNC(=O)C(=O)NCC2OCCN2S(=O)(=O)c2ccc(OC)cc2)cc1 (configuration not stated)	102	1	99	1	2	·	·	·
Cc1ccc(/C=C2/NC(=O)N(Cc3ccccc3)C2=O)o1	108	-41	2.0*[inhibitor]	0	1	89	1	95
COCCCN(C(=O)c1ccco1)c1nc(-c2ccc(OC)cc2)cs1	102	6	104	4	1	·	·	·
C[C@H](NC(=O)c1nc[nH]c1C(=O)N[C@@H](CCCCNC(=O)OC(C)(C)C)C(=O)OC(C)(C)C)c1ccccc1	97	4	95	3	2	·	·	·
CCCCC1=CC2=C(c3ccco3)C(=O)C(C)(OC(=O)c3ccc(OC)cc3)C(=O)C2=CN1C(CO)CO (configuration not stated)	115	1	144*	0	4	97	-1	97
CCCN1C(=O)/C(=C\C=C2/Sc3ccccc3N2CCO)SC1=S	68*[inhibitor]	-14	33*[inhibitor]	0	-17	90	-8	96
CS(=O)(=O)N1CCN(c2ccccc2NC(=O)Cc2ccccc2)CC1	102	4	103	0	16	·	·	·
Cc1nnc2sc(-c3ccc(NC(=O)c4ccc(-c5ccc(Cl)cc5Cl)o4)cc3)nn12	77*[inhibitor]	15	83	0	-5	100	0	101
CCN1CCCC1CNC(=O)c1ccc2c(c1)N(Cc1ccccc1F)C(=O)c1ccccc1S2(=O)=O (configuration not stated)	99	14	118	0	4	·	·	·
O=C(C1CCCO1)N1CCN(c2ccccn2)CC1 (configuration not stated)	73*[inhibitor]	-7	82	2	-3	100	-1	102
CCN(CC)CCCN(C(=O)c1cccc(C)c1)c1nc(-c2ccc(OC)cc2)cs1	106	12	143*	0	14	151	22	106
Cc1cccc(NC(=O)/C(C#N)=C/c2ccc(Sc3ccccc3)o2)c1C	128*	5	99	8	-1	99	0	104
CCOC(=O)C1CN(S(=O)(=O)c2cc(OC)ccc2OC)C1	107	6	106	0	5	·	·	·
Cc1nnc(Sc2cc(C(=O)NCCCN(C)Cc3ccccc3)c3ccccc3n2)s1	131*	-38	120	0	2	116	13	101
O=c1c(-c2ccc3c(c2)OCCO3)coc2cc(OC3OC(CO)C(O)C(O)C3O)ccc12 (configuration not stated)	44*[inhibitor]	-2	46*[inhibitor]	3	-11	97	-5	103
O=C(Nc1cccc(Cl)c1)c1cccc(Oc2ccc([N+](=O)[O-])cc2Cl)c1	103	5	17*[inhibitor]	0	9	131	12	107
SMILES	MEKK3 PB1 HTS	Beta2AR agonist	MEKK2 WT-MEK5	GRK2 aptamer HTS	MEKK2mut PB1 HTS	MEKK2wt confirm	MEKK2mut-MEK5	MEKK3-MEK5 inh
CCOc1cc(NC(=S)NCC2CCCO2)c(OCC)cc1NC(=O)c1ccc(OC)cc1 (configuration not stated)	130*	-5	106	0	1	96	-1	103
COc1ccccc1C1CCN(Cc2ccc3ccccc3c2)CC1	106	5	138*	0	36*	135	12	100
CCOC(=O)c1c(C)[nH]c(=S)c(C#N)c1-c1ccc(OC)cc1	122*	1	108	1	5	98	0	101
CN(C)c1ccc(/C=N/NC(=O)c2ccc(NC(=O)c3ccccc3)cc2)cc1	73*[inhibitor]	-3	80	0	-37	99	0	99
O=C(CSc1nc2ccccc2n1Cc1ccc(Cl)cc1)N/N=C/c1ccccc1C(=O)O	100	-7	96	2	0	·	·	·
CCCC1(c2ccccc2)NC(=O)N(CC(=O)Nc2cc(C)on2)C1=O (configuration not stated)	65*[inhibitor]	1	80	0	-3	91	-5	97
Cc1cc(C(=O)COC(=O)Cc2n[nH]c(=O)c3ccccc23)c(C)n1-c1cccc(C(F)(F)F)c1	136*	-6	104	2	1	103	-2	101
C=CCn1c(=O)c2ccccc2n2c(SC(C)C(N)=O)nnc12 (configuration not stated)	101	0	103	2	3	·	·	·
COC(=O)C1=C(C)NC(=O)/C1=C\c1cc(C)n(-c2ccc(F)cc2)c1C	98	11	93	0	-4	·	·	·
Cc1cc(SCc2ccc(F)cc2)nc(=O)[nH]1	101	3	99	1	-3	·	·	·
O=C(NCCCN1CCCCCC1)C1CC(=O)N(CCc2ccccc2)C1 (configuration not stated)	81	-6	147*	0	25*	154	25	94
COc1ccc(CNc2ncc(-c3ccc(Cl)cc3)n2C)c(OC)c1OC	102	8	113	1	17	·	·	·
COC(=O)c1[nH]c2cc(OC)ccc2c1N	18*[inhibitor]	-13	30*[inhibitor]	0	-43	109	7	102
